Measurements from ChEMBL document CHEMBL3433997, “St. Jude Leishmania screening dataset” (2016).

What follows are compounds tested against Hexose transporter 1 (Plasmodium falciparum) (UniProt O97467) (assay: ST_JUDE_LEISH: Cytotoxicity at 2uM final concentration against transgenic Leishmania Mexicana promastigotes LmPfHT that are glucose transport deficient and complemented with the Plasmodium falciparum hexose transporter. Activity is measured by DNA content using SYBR green in vitro).
Format: functional

Structure (SMILES) | inhibition [%]
O=C(Nc1ccc(Oc2cccnc2)cc1)C1CCN(Cc2cc(Cl)ccc2O)CC1 | 4.55
Cc1cccc2nc(-c3ccc(-c4ccc(CNCc5cnn(-c6ccccc6)n5)cc4)s3)[nH]c12 | -1.57
CCCN(c1ccc(O)c(CN2CCCCC2)c1)c1ccc([N+](=O)[O-])cn1 | 0.61
Oc1cccc2c1CC(NCc1ccccc1)CC2 (stereo not given) | 1.22
C(=N\Nc1nccc2sc(-c3ccccc3)cc12)/c1cccnc1 | 3.5
CC(=Nc1ccc(Cl)c(Cl)c1)N(C)C | 0.54
Cc1ccc(C)c(CC(=O)N2CCC(n3c(C)nc4ccc(F)cc43)CC2)c1 | 3.03
O=C(Nc1cccc(C(F)(F)F)c1)c1cccc(S(=O)(=O)NCC2CCN(CC3CCCCC3)CC2)c1 | -0.63
Oc1ccc2[nH]cc(C3CCN(CCCCCCCCCN4CCC(c5c[nH]c6ccc(O)cc56)CC4)CC3)c2c1 | -1.31
Cc1ccc2ccccc2c1CCCON1C(=N)N=C(N)NC1(C)C | 3.93
COc1ccc(-n2ccnc2SCC(=O)Nc2cc(Cl)ccc2OC)c(OC)c1 | -0.3
Cc1cccc2nc(-c3cccc(-c4cccc(CNCCc5cccn5C)c4)c3)[nH]c12 | 2.29
CC1(C)NC(N)=NC(=N)N1OCCCc1ccc(Cl)cc1Cl | 1.95
COc1cccc2cc(C(=O)N[C@@H](CC(C)C)C(=O)N[C@H](C=NN3CCOC3=O)Cc3ccccc3)oc12 | 0.23
NC(=O)COc1cccc2c1CCN(CCN1CCC(NC(=O)c3ccc(-c4ccc(Cl)cc4)cc3)CC1)C2 | 4.42
Cc1ccc(CNC(=O)c2ccc(CN3CCCN(Cc4ccsc4)CC3)cc2)cc1 | 0.79
CCCc1cc(NC2CCN(C)CC2)nc(Nc2ccc(F)cc2)n1 | 6.83
CN1CCN(CC2(Nc3nccc(NCCc4cn(C)c5ccccc45)n3)CCCCC2)CC1 | 1.78
COc1ccc(C(C(=O)NC2CCN(C[C@H](O)c3ccnc4ccc(OC)cc34)CC2)N2CCc3ccccc3C2)cc1 (stereo not given in full) | 2.33
Cc1cc(=O)c(-c2ccc(Oc3cccc(Cl)c3)cc2)c(C)[nH]1 | 5.62

Structure (SMILES) | inhibition [%]
CCCNC(=O)Nc1cc2cc(-c3cccc(CN4CCCCC4)c3)ccc2n2c(C)nnc12 | 1.3
COc1ccc2ncc(F)c(CCN3C[C@H](CNCc4cc(C#N)c5c(c4)OCCO5)[C@H](O)C3)c2n1 | 8.03
CCCCCCN1CCC(NCc2cccc3ccccc23)CC1 | 12.1
Cn1c(N)cc(-c2cccc(I)c2)c2c(=O)nc(N)nc1-2 | 4.5
CN(C)CCN(C)Cc1cccc(-c2ccc3c(Nc4cc(O)c(Cl)cc4F)ccnc3c2)c1 | -0.99
Oc1ccc(CCNc2nc(NCCCOc3ccccc3-c3cccc(C(F)(F)F)c3)nc(N3CCNCC3)n2)cc1 | 4.82
Cc1ccc(Cn2ncc(N3CCC(N)CC3)c(Cl)c2=O)cc1NC(=O)Nc1ccc(-c2ccccc2)cc1 | 12.3
CCCC(CNCc1cccc(I)c1)CNc1cc(=O)c2ccccc2[nH]1 (stereo not given) | 2.83
CCn1c(-c2nonc2N)nc2c(-c3ccccc3)ncc(OCCCCNCCc3ncc[nH]3)c21 | -0.76
N#Cc1ccc(Sc2nnc(-c3ccccc3Cl)n2CC2CCCCC2)cc1[N+](=O)[O-] | 3.12
Clc1ccccc1/C=C/c1cncnc1Nc1ccc2[nH]c(Cc3ccccc3)nc2c1 | 2.53
CCCCCCCCCCNCC(O)c1ccc(O)c(C(=O)OC)c1 (stereo not given) | 1.42
CCc1cn(CCOC)c2ccc(C(=O)N[C@@H](Cc3ccccc3)[C@H](O)CNC(C)(C)CCCC(C)C)cc12 | 1.3
COc1ccc(CN(C)CCCc2ccc(NC(=O)c3cccc4c(O)c5ccccc5nc34)cc2)cc1OC | 3.71
O=C(Nc1cccc(-c2nc3ccccc3s2)c1)c1ccccc1[N+](=O)[O-] | -0.02
O=C(NCCNc1ccnc(Nc2ccc(F)cc2)n1)c1cc2ccccc2s1 | 7.62
Cc1ccc(CN2CCN(c3cc4c(cc3Cl)CCN4C(=O)Cc3ccc(Cl)c(NC(=O)Nc4cccc(C#N)c4)c3)CC2)cc1 | -1.46
N#Cc1cccc(C(=O)Nc2cccc(-c3ccc(CN4CCCC4)cc3)c2)c1 | 2.56
COc1ccc(CNC2CCN(C)CC2)cc1-c1cccc(S(=O)(=O)NCc2ccccc2)c1 | 1.62
COc1ccc(-n2nc(C)c3c2NC(=O)CC3c2ccccc2OCc2ccc(F)cc2)cc1 (stereo not given) | 4.4
